Only some compounds are listed: those with a hit (about 2.6% of all), similar ones and a draw of the others.
AmpC nodet inh – blocks E. coli AmpC beta-lactamase in absence of detergent. AID 585. Potency, µM (titrated, usually from 28.7 µM). actives 1.8% (n = 71,000). AmpC nitrocefin hydrolysis, absorbance 480 nm, no detergent
Target sequence (P00811 whole entry, looked up): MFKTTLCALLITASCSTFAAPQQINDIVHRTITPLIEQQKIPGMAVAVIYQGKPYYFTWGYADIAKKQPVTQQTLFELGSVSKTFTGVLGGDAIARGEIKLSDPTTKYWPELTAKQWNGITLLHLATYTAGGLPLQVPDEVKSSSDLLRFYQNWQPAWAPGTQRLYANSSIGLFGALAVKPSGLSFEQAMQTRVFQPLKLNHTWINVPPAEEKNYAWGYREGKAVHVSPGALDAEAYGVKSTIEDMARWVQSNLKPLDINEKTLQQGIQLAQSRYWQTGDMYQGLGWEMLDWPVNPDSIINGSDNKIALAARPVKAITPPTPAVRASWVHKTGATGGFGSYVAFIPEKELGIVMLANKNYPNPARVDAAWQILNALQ
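AmpC, 20 mM phosphate pH 7.0; 15 min cpd preinc, RT; start with nitrocefin (800 uM stock); A480 kinetic read, 20 s intervals, 4 min. No-enzyme wells = negative control.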
Prx2 Sm inh – Schistosoma mansoni Prx2 inhibition; Potency, µM; S. mansoni Prx2 activity coupled to TGR/GSH (TGR is thioredoxin glutathione reductase), NADPH fluorescence loss, qHTS; AID 448; actives 0.07% (n = 65,000)
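Prx2 inhibition was measured as reduced NADPH consumption when electrons flowed from NADPH through TGR and glutathione to Prx2 and H2O2. Plates were read kinetically over 8 min; enzyme reagents were held at 4 deg C during dispensing.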
AmpC inh det – inhibitors of E. coli AmpC beta-lactamase with detergent. P00811. purified AmpC, nitrocefin hydrolysis with detergent. Potency, µM (series often up to 28.7 µM). actives 0.09% (n = 71,000). AID 584; active = well fitted curve in the direction sought with a large enough effect; inconclusive = small, poorly fitted or top-dose-only effect
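E. coli AmpC (5.3 nM) in 20 mM phosphate pH 7.0 with 0.01% Triton X-100, preincubated 15 min RT with compound; nitrocefin (2 uL of 800 uM stock) hydrolysis followed by 480 nm absorbance every 20 s over 4 min.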
LT uptake inh – anthrax lethal toxin internalization inhibition; Potency, µM (series often up to 40 µM), hits mostly inhibitors; Cells, anthrax lethal toxin internalization, FRET ratio (460/530); AID 912; actives 0.67% (n = 70,000); note: nearly all actives have a fitted effect of over 50% in size
Numbers stand for hits; i = inactive; ? = inconclusive; nt = not tested or not shown; ! = a repeat was not active; [ ] = another dose, or the depositor's remark. Unless noted, calls come from the whole dose curve.

SMILES	AmpC nodet inh	Prx2 Sm inh	AmpC inh det	LT uptake inh
Cn1c(NC(=O)c2cccc(Cn3cc(Cl)cn3)c2)nc2ccccc21	i	i	i	i
Cc1ccc(-c2nc(CS(=O)CC(=O)NCCN(CC(C)C)CC(C)C)c(C)o2)cc1 (configuration not stated)	i	i	i	i
COc1ccccc1OCc1nnc(SCC(=O)c2cc(Cl)ccc2OC)o1	i	i	i	13µM
O=C1CCc2cc(S(=O)(=O)N3CCCC3C(=O)N3CCN(c4ccccc4)CC3)ccc2N1 (configuration not stated)	3.98µM[single pt active]	i	i	i
c1csc(Cc2nc(-c3ccc(-n4cccc4)cc3)no2)c1	13µM	i	i	i
CC(=O)c1ccc(OCC(O)CN2CCCC(C)C2)cc1 (configuration not stated)	3.2µM[single pt active]	i	i	i
C=C[C@@]1(C)C=C2CC[C@@H]3[C@](C)(CCC[C@@]3(C)C(=O)O)[C@H]2CC1	i	i	i	?
COc1cccc(-c2cc(C(=O)NCc3ccc(Cl)cc3)no2)c1	12.6µM[single pt active]	nt	i	i
OC[C@@H]1O[C@@H](n2cnc3c(N[C@@H]4C[C@@H]5CC[C@H]4C5)ncnc32)[C@@H](O)[C@H]1O	i	i	i	i
COc1cc([C@H](O)CO)ccc1O	i	i	i	i
COc1ccc2[nH]cc(CCNc3ncncc3-c3ccccc3C)c2c1	i	i	i	10µM
CCn1c(=O)c2ccccc2n2c(SCC(=O)NCc3cccs3)nnc12	i	i	i	i
CCOC(=O)CNc1c(N2CCN(c3ccccn3)CC2)c(=O)c1=O	4µM[single pt active]	i	i	i
COc1ccc(C(C)(C)C)cc1NC(=O)Nc1ccc2c(c1)OCO2	i	i	i	10µM
CCN1CCN(CC(O)COc2ccc(C(C)=O)cc2)CC1 (configuration not stated)	4µM[single pt active]	i	i	i
O=C(NCc1ccccc1)C1CCCN(S(=O)(=O)c2cccnc2)C1 (configuration not stated)	i	i	i	i
CCc1ccc(C2CC(c3ccc(Cl)cc3)n3nc(N)nc3N2)cc1 (configuration not stated)	4µM[single pt active]	i	i	i
CC1(C)S[C@@H]2[C@H](NC(=O)Cc3ccccc3)C(=O)N2[C@@H]1C(=O)O	i[5.75 µM]	i	i[5.75 µM]	i[8 µM]
Cc1cc(NC(=O)CSc2nc3ccccc3c(=O)n2Cc2ccccc2)no1	i	i	i	i
O=C(NCc1cccnc1)c1cnn2ccccc12	3.98µM	i	i	i
O=C(Nc1nc(-c2ccc(S(=O)(=O)N3CCCC3)cc2)cs1)c1ccco1	i	i	i	nt
CCOc1ccc(-n2c(Cc3cc(=O)[nH]c(=O)[nH]3)nnc2SC(C)C)cc1	i	i	i	?
O=C(C1CCC(CNc2c(N3CCCCC3)c(=O)c2=O)CC1)N1CCCCC1 (configuration not stated)	4µM[single pt active]	i	i	i
O=CN1C[C@H]2C[C@@H](C1)c1cccc(=O)n1C2	i	i	i	i
CCCCCCCCCCCCC1CO1 (configuration not stated)	i	nt	i	?
SMILES	AmpC nodet inh	Prx2 Sm inh	AmpC inh det	LT uptake inh
COC(=O)CCc1nc2ccccc2[nH]c1=O	i	i	i	i
CCOC(=O)C1CCN(CC(O)COc2ccc(C(C)=O)cc2)CC1 (configuration not stated)	3.16µM[single pt active]	i	i	i
CCOC(=O)N1CCN(c2c(NCCc3ccc(OC)c(OC)c3)c(=O)c2=O)CC1	4µM[single pt active]	i	i	i
CC1CCCN(c2nc3c(c(=O)[nH]c(=O)n3C)n2CCCc2ccccc2)C1 (configuration not stated)	15.8µM[single pt active]	i	i	?
CCOc1ccc(C2CC(c3cccc(C)c3)n3ncnc3N2)cc1 (configuration not stated)	i	i	i	i
CN1CCN(C(=O)c2cn(C)c3ccc(S(=O)(=O)N(C)C4CCCCC4)cc3c2=O)CC1	i	i	i	i
O[C@@H](C1=C/C(=C\c2ccncc2)c2ccccc21)c1ccncc1	i[5.75 µM]	i	i[5.75 µM]	i[8 µM]
CCOC(=O)c1sc(NC(=O)c2noc3c2CCCC3)c(C(=O)OCC)c1C	3.98µM[single pt active]	i	i	i
CCCCOC(=O)Nc1ccc(S(=O)(=O)Nc2cc(C)nc(C)n2)cc1	3.2µM[single pt active]	i	i	?
COc1ccc(C)cc1C(=O)CCC(=O)Nc1ccccc1N1CCOCC1	i	i	i	16µM
COC(=O)c1ccc(-c2nc(-c3cccs3)no2)cc1	4µM[single pt active]	i	i	i
CN(CCc1ccc(Cl)c(Cl)c1)[C@H]1CCCC[C@H]1N1CCCC1	i	i	i	25µM
COC(=O)C1=C(C)NC(C)=C(C(=O)OCCN(C)Cc2ccccc2)[C@@H]1c1cccc([N+](=O)[O-])c1	i	i	i	?
COc1ccc2nc3sc(C(=O)NCc4cccs4)c(N)c3cc2c1	13µM	i	i	i
CCCOC(=O)[C@@H]1[C@@H](C(=O)O)[C@H]2CC[C@@H]1O2	i[5.75 µM]	i	i[5.75 µM]	i[8 µM]
C/C(=N/O)c1ccc2cc(Br)c3ccccc3c2c1	i[5.75 µM]	i	i[5.75 µM]	?
NC(CCl)=N[C@H]1CN2CCC1CC2	i[5.75 µM]	i	i[5.75 µM]	i[8 µM]
COc1ccc(OCCC(=O)NC2=NCCS2)cc1	i	i	i	i
COc1cccc(NC(=O)CN2C(=O)COc3ccc(Cl)cc32)c1	i	i	i	15.8µM
O=C1CC(N2CCC(c3nc4ccccc4[nH]3)CC2)C(=O)N1Cc1ccccc1 (configuration not stated)	i	i	i	i
CC(=O)c1ccc(OCC(O)CN2CCN(Cc3ccc4c(c3)OCO4)CC2)cc1 (configuration not stated)	4µM[single pt active]	i	i	i
CCOC(=O)N1CCN(c2c(NCc3ccccc3OC)c(=O)c2=O)CC1	4µM[single pt active]	i	i	?
N[C@]1(C(=O)O)CC[C@@H](C(=O)O)C1	i	i	i	i
CC(C)[C@@H]1NC(=O)[C@H](CCCCN)NC(=O)[C@H](Cc2c[nH]c3ccccc23)NC(=O)[C@H](Cc2ccc(O)cc2)NC(=O)[C@H](C)N(C)C(=O)[C@H](Cc2ccccc2)NC1=O	i	i	i	i
CCOC(=O)c1c(NC(=O)CN2CCN(c3ccccn3)CC2)sc2c1CCCC2	i	i	i	i
SMILES	AmpC nodet inh	Prx2 Sm inh	AmpC inh det	LT uptake inh
Cc1ccc(-n2nnc3ccccc3c2=O)cc1C	i	nt	i	12.6µM
COc1cc([C@@H]2Oc3cc([C@H]4Oc5cc(O)cc(O)c5C(=O)[C@H]4O)ccc3O[C@H]2CO)ccc1O	i	i	i	?
Cc1ccsc1C=Nc1ccc(O)cc1	10µM	i	i	?
Cc1ccccc1-c1ccc2ncnc(-n3ccnc3)c2c1	i	i	i	5µM
CCN1CCN(CCNC(=O)C2CCCN(Cc3nc(-c4cccc(Cl)c4)oc3C)C2)CC1 (configuration not stated)	i	i	i	4µM
CC(C)n1cc2c3c(cccc31)[C@@H]1C[C@H](C(=O)O[C@@H](C)[C@H](C)O)CN(C)[C@H]1C2	i	i	i	?
CCn1c2ccccc2c2nnc(SCC(=O)Nc3cc(C)on3)nc21	i	i	i	i
Oc1ccc(Cl)cc1Sc1cc(Cl)ccc1O	i[5.75 µM]	i	i[5.75 µM]	5µM!
COc1cc(OC)cc(OCC(O)Cn2ccnc2C)c1 (configuration not stated)	i	i	i	i
Cn1nc(C(=O)NCCN2CCOCC2)c2ccccc2c1=O	i	i	i	i

Source: PubChem BioAssay
